The structures appear in SMILES notation. Screen size: about 39,000 compounds; about 1,500 (3.8%) were called active. For the sample, actives were picked, then their nearest neighbours and some compounds at random.

The assay concerns HSkMC (human skeletal muscle cells). In words: cytotoxicity call (relative viability < 0.9). Conditions: 10 µM.
Turning to `COC1C(OC(N)=O)C(O)C(Oc2ccc3c([O-])c(NC(=O)c4ccc(O)c(CC=C(C)C)c4)c(=O)oc3c2C)OC1(C)C.[Na+]` (configuration not stated), the cytotoxicity call is “inactive”.
Consider `C[C@H](CO)N1C[C@H](C)[C@H](CN(C)S(C)(=O)=O)Oc2ccc(NS(=O)(=O)c3ccc(F)cc3)cc2CC1=O`, for which the cytotoxicity call is “inactive”.
For the compound `CC(C)C#Cc1ccc2c(c1)O[C@@H](CN(C)C(=O)Cc1ccccn1)[C@H](C)CN([C@H](C)CO)S2(=O)=O`, the cytotoxicity call was “inactive”.
For `CCC(C)(C)c1ccc(CC(C)CN2CC(C)OC(C)C2)cc1.Cl` (configuration not stated), the cytotoxicity call was “inactive”.
The value for `C#CCN([C@H](/C=C/C1CC1)[C@@H](O)Cc1ccccc1)[C@@H](Cc1ccc(-n2cc(CCC(=O)NO)nn2)cc1)C(=O)OC` was “inactive”; that for `COc1ccc(S(=O)(=O)Nc2ccc3c(c2)C(=O)N([C@H](C)CO)C[C@H](C)[C@@H](CN(C)Cc2ccc(Cl)c(Cl)c2)O3)cc1` was “inactive”.
The value for `CC(C)NC(=O)Nc1ccc2c(c1)CC(=O)N([C@H](C)CO)C[C@H](C)[C@H](CN(C)S(=O)(=O)c1ccc(Cl)cc1)O2` was “inactive”; that for `C[C@H]1CN([C@@H](C)CO)C(=O)c2cc(NC(=O)NC3CCCCC3)ccc2O[C@H]1CN(C)Cc1ccc(C(=O)Nc2ccccc2N)cc1` was “inactive”.
The value for `Cc1ccc(S(=O)(=O)Nc2ccc3c(c2)CC(=O)N([C@H](C)CO)C[C@H](C)[C@@H](CN(C)Cc2ccc(C(F)(F)F)cc2)O3)cc1` was “inactive”; that for `C[C@@H]1CCCCO[C@@H](CN(C)C(=O)Nc2ccc3c(c2)OCO3)[C@H](C)CN([C@H](C)CO)C(=O)c2cc(NC(=O)NC3CCCCC3)ccc2O1` was “inactive”.
Consider `C[C@H]1CN([C@@H](C)CO)C(=O)c2cc(NC(=O)NC3CCCCC3)ccc2O[C@@H]1CN(C)Cc1ccc(-c2ccccc2)cc1`, for which the cytotoxicity call was “inactive”.
The value for `C[C@H](CO)N1C[C@H](C)[C@H](CN(C)S(=O)(=O)c2ccccc2)Oc2ccc(NC(=O)Cn3cnnn3)cc2CC1=O` was “inactive”.
The value for `C[C@H](CO)N1C[C@H](C)[C@H](CN(C)C(=O)Nc2ccc(F)cc2)Oc2ccc(NC(=O)CCCCCC(=O)Nc3ccccc3N)cc2C1=O` was “inactive”; that for `Cc1ccc(S(=O)(=O)Nc2ccc3c(c2)CC(=O)N([C@@H](C)CO)C[C@@H](C)[C@H](CN(C)Cc2ccc(Oc4ccccc4)cc2)O3)cc1` was “inactive”; that for `CO[C@H]1CN(C)C(=O)c2cc(NC(=O)Nc3ccccc3F)ccc2OC[C@H](C)N(Cc2ccccc2C(=O)O)C[C@H]1C` was “inactive”.
The value for `CC(=O)[C@]1(N)Cc2c(O)c3c(c(O)c2[C@@H](O[C@H]2C[C@H](O)[C@H](O)CO2)C1)C(=O)c1ccccc1C3=O` was “active”; that for `COc1ccc([Si](C)(C)[C@H]2[C@H](CCO)O[C@@]3(C(=O)N(Cc4ccc(N5C(=O)c6cccc7cccc5c67)cc4)c4ccccc43)[C@@H]2C)cc1` was “inactive”; that for `C[C@H](CO)N1C[C@H](C)[C@@H](CN(C)C(=O)Nc2cccc3ccccc23)Oc2ccc(NC(=O)Nc3ccc(F)cc3)cc2C1=O` was “inactive”.
In the case of `C[C@@H]1CN([C@H](C)CO)C(=O)c2c(c3ccccc3n2C)-c2ccccc2CO[C@H]1CN(C)Cc1ccc(C(F)(F)F)cc1`, the cytotoxicity call was “active”.
The value for `COc1ccc(S(=O)(=O)Nc2ccc3c(c2)C(=O)N([C@H](C)CO)C[C@H](C)[C@@H](CN(C)Cc2ccc(C(F)(F)F)cc2)OCCCC[C@@H](C)O3)cc1` was “active”; that for `C[C@@H]1CN([C@@H](C)CO)C(=O)CCCn2cc(nn2)CO[C@@H]1CN(C)S(=O)(=O)c1ccc2c(c1)OCCCO2` was “inactive”; that for `C[C@H]1CN([C@@H](C)CO)C(=O)c2cccc(NC(=O)Nc3ccc(C(F)(F)F)cc3)c2O[C@@H]1CN(C)C(=O)Nc1ccc(C(F)(F)F)cc1` was “active”.
As for `C[C@@H]1CN([C@@H](C)CO)C(=O)c2cccc(NC(=O)Nc3cccc4ccccc34)c2O[C@H]1CN(C)C(=O)NC1CCCCC1`, the cytotoxicity call was “inactive”.
`C[C@H]1CN([C@@H](C)CO)C(=O)c2cccc(NC(=O)Nc3ccccc3)c2O[C@H]1CN(C)S(C)(=O)=O`: the cytotoxicity call was “inactive”.
As for `C[C@H](CO)N1C[C@H](C)[C@@H](CN(C)Cc2ccccc2)OCCCC[C@H](C)Oc2ccc(NC(=O)c3ccncc3)cc2C1=O`, the cytotoxicity call was “inactive”.
For `O=C(C[C@H]1CC[C@@H](NC(=O)Cc2ccccn2)[C@H](CO)O1)NCCc1ccncc1`, the cytotoxicity call was “inactive”.
For `CC(=O)N1CCc2nc(N)sc2C1`, the cytotoxicity call was “inactive”.
The value for `O=C(O[C@@H]1O[C@H]2COC(=O)c3cc(O)c(O)c(O)c3-c3c(cc(O)c(O)c3O)C(=O)O[C@@H]([C@H]1O)[C@@H]2O)c1cc(O)c(O)c(O)c1` was “inactive”.
`Cc1ccc(S(=O)(=O)N(C)C[C@H]2Oc3c(NC(=O)C4CC4)cccc3C(=O)N([C@@H](C)CO)C[C@H]2C)cc1`: the cytotoxicity call was “inactive”.
The value for `COc1ccc(S(=O)(=O)Nc2ccc3c(c2)C(=O)N([C@@H](C)CO)C[C@H](C)[C@@H](CN(C)C(=O)Nc2ccc4c(c2)OCO4)OCCCC[C@H](C)O3)cc1` was “inactive”; that for `C[C@@H]1CN([C@@H](C)CO)C(=O)Cc2cc(NC(=O)Cc3cn(C)c4ccccc34)ccc2O[C@H]1CN(C)C(=O)Nc1cccc2ccccc12` was “inactive”; that for `CC(C)c1cc(C(C)C)c(CC(=O)NS(=O)(=O)Oc2c(C(C)C)cccc2C(C)C)c(C(C)C)c1` was “active”.
For `O=S(=O)(N1CCOCC1)N1CCCN(S(=O)(=O)N2CCOCC2)CC1`, the cytotoxicity call was “inactive”.
The value for `C=CC[C@H](CC(=O)N(CCO)Cc1ccccc1)C(=O)N[C@H](COC(=O)[C@H](CC=C)CC(=O)OC(C)(C)C)Cc1c[nH]c2ccccc12` was “inactive”.
The value for `C[C@H](CO)N1C[C@H](C)[C@@H](CN(C)Cc2ccc(C(F)(F)F)cc2)Oc2ccc(NC(=O)Cc3cn(C)c4ccccc34)cc2C1=O` was “inactive”.
The value for `O=C(C[C@H]1C=C[C@H](NC(=O)Nc2ccc3c(c2)OCO3)[C@@H](CO)O1)NCCCN1CCOCC1` was “inactive”.
With `NS(=O)(=O)c1ccc(N2CCCC2=O)cc1`, the cytotoxicity call was “inactive”.
For the compound `CC1(C)OC(=O)C2(C(=O)O1)[C@@H](c1ccc(-c3cccc(-c4ccc(C(=O)O)cc4)c3)cc1)CC(=O)C[C@H]2c1ccccc1`, the cytotoxicity call is “inactive”.
Take `CCO[C@H]1OC(C(=O)N2CCN(C)CC2)=C[C@@H](c2coc3ccccc3c2=O)[C@@H]1CCCOC(=O)NCCCCCC(=O)NO`: the cytotoxicity call was “inactive”.
`O=C(CCCCCCC(=O)Nc1ccc([C@H]2O[C@@H](COc3ccccc3)C[C@H](c3ccccc3)O2)cc1)NO`: the cytotoxicity call is “inactive”.
Consider `NC(=O)NC(=O)C[n+]1ccc(/C=N/O)cc1`, for which the cytotoxicity call was “inactive”.
The value for `O=C(C[C@@H]1CC[C@H]2[C@@H](COC[C@H](O)CN2Cc2ccccc2F)O1)N[C@H]1CCN(Cc2ccccc2)C1` was “inactive”.
Consider `C[C@@H]1CCCCO[C@H](CN(C)C(=O)Nc2cccc3ccccc23)[C@@H](C)CN([C@H](C)CO)C(=O)c2cc(NC(=O)NC3CCCCC3)ccc2O1`, for which the cytotoxicity call is “inactive”.
In the case of `C[C@@H](C(=O)N(C)C[C@H]1OCc2ccccc2-c2c(n(C)c3ccccc23)C(=O)N([C@@H](C)CO)C[C@@H]1C)c1ccccc1`, the cytotoxicity call is “inactive”.
Consider `C[C@@H]1CCCCO[C@@H](CN(C)S(C)(=O)=O)[C@@H](C)CN([C@@H](C)CO)C(=O)c2cc(NS(=O)(=O)c3ccccc3)ccc2O1`, for which the cytotoxicity call was “inactive”.
The value for `C[C@H](CO)N1C[C@H](C)[C@@H](CN(C)C(=O)NC2CCCCC2)Oc2c(NC(=O)Nc3ccc(C(F)(F)F)cc3)cccc2C1=O` was “inactive”; that for `C[C@@H]1CN([C@@H](C)CO)C(=O)c2cccc(NC(=O)Nc3ccc(C(F)(F)F)cc3)c2O[C@@H]1CN(C)C(=O)Nc1ccc(C(F)(F)F)cc1` was “active”.
Take `COc1c(OCCCN2CCOCC2)ccc2c1N=C(NC(=O)c1cnc(N)nc1)N1CCN=C21`: the cytotoxicity call is “inactive”.
Take `C=CCC[C@@H](Cc1ccc(F)cc1)C(=O)OC[C@@H](Cc1c[nH]c2ccccc12)NC(=O)[C@H](CC=C)CC(=O)N[C@@H](CO)Cc1ccccc1`: the cytotoxicity call is “inactive”.
The value for `C[C@@H]1CN([C@@H](C)CO)C(=O)c2cc(NC(=O)Nc3ccc(C(F)(F)F)cc3)ccc2O[C@H]1CN(C)C(=O)NC1CCCCC1` was “inactive”.
On to `O=C(C[C@H]1C[C@@H]2c3cc(NC(=O)Nc4ccc(C(F)(F)F)cc4)ccc3O[C@@H]2[C@H](CO)O1)NCc1ccc(Cl)cc1`, for which the cytotoxicity call is “inactive”.
The value for `COc1ccc(NC(=O)Nc2ccc3c(c2)C(=O)N([C@@H](C)CO)C[C@@H](C)[C@@H](CN(C)Cc2ccc(Cl)c(Cl)c2)OCCCC[C@H](C)O3)cc1` was “inactive”.
The value for `Cc1noc(C)c1NC(=O)N(C)C[C@H]1Oc2ccc(NC(=O)CCN3CCOCC3)cc2CC(=O)N([C@H](C)CO)C[C@@H]1C` was “inactive”; that for `C[C@@H]1CCCCO[C@@H](CN(C)Cc2ccc(Cl)c(Cl)c2)[C@H](C)CN([C@H](C)CO)C(=O)c2cc(NS(=O)(=O)c3ccc(F)cc3)ccc2O1` was “active”; that for `C[C@H]1CN([C@@H](C)CO)C(=O)c2cc(NC(=O)Nc3ccc(C(F)(F)F)cc3)ccc2O[C@H]1CN(C)Cc1ccccc1` was “active”.
The value for `C[C@@H]1CCCCO[C@H](CN(C)CC2CC2)[C@H](C)CN([C@@H](C)CO)C(=O)c2cc(NC(=O)Nc3cccc4ccccc34)ccc2O1` was “inactive”; that for `COc1ccc(C#Cc2cnc3c(c2)C(=O)N([C@@H](C)CO)C[C@@H](C)[C@H](CN(C)CC2CCOCC2)O3)cc1` was “inactive”; that for `CC1(C)C=Cc2c(c3c(c4c(=O)c(-c5ccc(O)c(O)c5)coc24)OC(C)(C)CC3)O1` was “inactive”.
As to `O=C(c1ccc(Cl)cc1)c1coc2c1cc(O)c1ccccc12`, the cytotoxicity call was “active”.
The value for `C[C@@H]1CN([C@@H](C)CO)C(=O)c2cccc(NC(=O)Nc3ccc(C(F)(F)F)cc3)c2O[C@H]1CN(C)Cc1ccc(C(=O)Nc2ccccc2N)cc1` was “inactive”; that for `COc1ccc(NC(=O)Nc2ccc3c(c2)CC(=O)N([C@@H](C)CO)C[C@H](C)[C@@H](CN(C)Cc2ccc(Cl)c(Cl)c2)O3)cc1` was “inactive”; that for `CC[C@@H](C)N1C(=O)CC[C@H]1C(=O)O` was “inactive”.
The value for `Cc1ccc(S(=O)(=O)Nc2ccc3c(c2)C(=O)N([C@H](C)CO)C[C@H](C)[C@@H](CN(C)Cc2ccc(Oc4ccccc4)cc2)O3)cc1` was “inactive”; that for `CC(C)(C)c1ccc(C(=O)CCCN2CCC(OC(c3ccccc3)c3ccccc3)CC2)cc1` was “active”.
On to `COc1ccc(S(=O)(=O)Nc2cccc3c2O[C@@H](CN(C)S(=O)(=O)c2c(C)noc2C)[C@H](C)CN([C@H](C)CO)C3=O)cc1`, for which the cytotoxicity call was “inactive”.
On to `C[C@H]1CN([C@@H](C)CO)C(=O)c2cccc(NC(=O)Nc3ccc(C(F)(F)F)cc3)c2O[C@@H]1CN(C)Cc1ccncc1`, for which the cytotoxicity call was “inactive”.
The value for `C[C@@H]1CN([C@@H](C)CO)S(=O)(=O)c2ccc(C#CC3(O)CCCC3)cc2O[C@H]1CN(C)C(=O)Nc1ccc(F)cc1` was “inactive”.
The value for `C[C@@H]1CN([C@H](C)CO)C(=O)c2cccc(NC(=O)Nc3ccc(C(F)(F)F)cc3)c2O[C@H]1CN(C)Cc1ccc(Cl)c(Cl)c1` was “active”; that for `CC(C)NC(=O)Nc1cccc2c1O[C@H](CN(C)S(=O)(=O)c1ccccc1)[C@H](C)CN([C@H](C)CO)C2=O` was “inactive”; that for `C[C@@H]1CN([C@@H](C)CO)C(=O)c2cc(NS(=O)(=O)c3ccc(F)cc3)ccc2O[C@@H]1CN(C)Cc1ccc(Oc2ccccc2)cc1` was “active”.
The value for `O=C(OC[C@H]1O[C@@H](OC(=O)c2cc(O)c(O)c(O)c2)[C@H](OC(=O)c2cc(O)c(O)c(O)c2)[C@@H](OC(=O)c2cc(O)c(O)c(O)c2)[C@@H]1OC(=O)c1cc(O)c(O)c(O)c1)c1cc(O)c(O)c(O)c1` was “active”.
In the case of `C/C1=C2/[N]([Co+][OH])[C@H]([C@H](CC(N)=O)[C@@]2(C)CCC(=O)NC[C@@H](C)OP(=O)(O)O[C@H]2[C@@H](O)[C@@H](n3cnc4cc(C)c(C)cc43)O[C@@H]2CO)[C@]2(C)N=C(/C(C)=C3N=C(/C=C4N=C1[C@@H](CCC(N)=O)C/4(C)C)[C@@H](CCC(N)=O)[C@]\3(C)CC(N)=O)[C@@H](CCC(N)=O)[C@]2(C)CC(N)=O`, the cytotoxicity call is “active”.

(Values after the antibiotic and cytotoxicity screens of Wong et al. (2023).)
